Screens: PubChem BioAssay, National Center for Advancing Translational Sciences (NCATS)
Compounds with a hit are over-represented: about 19% of the library has one in this group of screens.
HT1080 IDH1KD tx – qHTS for induction of synthetic lethality in tumor cells producing 2HG: qHTS for the HT-1080-IDH1KD cell line; HT-1080 IDH1 knockdown viability, ATP luminescence, 48 h; Potency, µM (titrated, usually from 46.1 µM), for inactives: top-dose activity, negative = toxicity, hits mostly cytotoxic; 360,000 tested, 2% active;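 further: 0% = DMSO wells and -100% = cell-free medium wells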
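Assay cells: HT-1080 with IDH1 knockdown, 750 per well, RPMI/5% FBS. Exposure: 48 h at 37 °C following 2 h pre-incubation. Read: CellTiter-Glo luminescence; fitted concentration-response, curve class assigned.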
KB-V1 cytotox – qHTS assay for MDR1-selective chemotherapeutics: Primary screen using the drug-selected MDR subline cells KB-V1 | KB-V1 MDR cells viability, CellTiter-Glo, 72 h | Potency, µM (doses to about 46.1 µM), hits mostly cytotoxic | 400,000 tested, 3.4% active | AID 1347076, 2019; further: nearly all actives have a fitted effect of over 60% in size
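Cytotoxicity via CellTiter-Glo luminescence after 72 h compound exposure at 37 degrees C. Cells: drug-selected KB-V1 line, DMEM phenol-red free plus 10% FBS. Compounds tested at multiple concentrations; normalized data fitted to concentration-effect curves.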
DT40 TDP1 CPT – qHTS for Inhibitors of human tyrosyl-DNA phosphodiesterase 1 (TDP1): qHTS in cells in presence of CPT | 420,000 tested, 12% active | chicken DT40 Tdp1-/-;hTDP1 cells + 20 nM CPT, ATP luminescence, 48 h | Potency, µM (titrated, usually from 46.2 µM), inactives show at the top dose activity change, negative = growth inhibition, most hits filed as inhibitors | AID 686979, 2013; further: nearly all actives have a fitted effect of over 55% in size
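Chicken DT40 Tdp1-/- cells complemented with human TDP1, 400 cells/well, exposed to compounds plus 20 nM camptothecin for at least 48 h at 37 C; viability read as ATP content by CellTiter-Glo luminescence.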
DT40 TDP1 no CPT – qHTS for Inhibitors of human tyrosyl-DNA phosphodiesterase 1 (TDP1): qHTS in cells in absence of CPT. DT40 Tdp1-/- hTDP1 cells, no CPT, ATP luminescence, 48 h. Potency, µM (doses to about 46.2 µM), for the others: at the highest dose activity change, negative = growth inhibition, most hits filed as inhibitors. 420,000 tested, 15% active. AID 686978, 2013; further: nearly all actives have a fitted effect of over 55% in size
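No-CPT arm: Tdp1-/-;hTDP1 DT40 cells (400/well) plus compounds, incubated ≥48 hr at 37 °C. Readout CellTiter-Glo luminescence.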
HT1080-NT tox – qHTS for induction of synthetic lethality in tumor cells producing 2HG: qHTS for the HT-1080-NT fibrosarcoma cell line. AID 686970, 2013. HT-1080-NT fibrosarcoma viability, CellTiter-Glo ATP luminescence, 48 h. 360,000 tested, 1.6% active. Potency, µM (series often up to 46.1 µM), for inactives: at the highest dose activity, negative = less viability, hits mostly cytotoxic;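 further: NT is the 2HG producing partner of a matched IDH1 knockdown line; 0% = DMSO-treated cells and -100% = media-only wells without cells; nearly all actives have a fitted effect of over 55% in size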
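Viability by CellTiter-Glo luminescence after 48 h compound exposure at 37C of HT-1080-NT cells (750/well, RPMI, 5% FBS). % activity scaled between DMSO wells and medium-only wells, then curve-fitted and categorized by curve class.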
KB-3-1 tox – qHTS assay for MDR1-selective chemotherapeutics: Primary screen using the parental adenocarcinoma cell KB-3-1 | Potency, µM (doses to about 46.1 µM), most hits filed as cytotoxic | 400,000 tested, 1.4% active | KB-3-1 viability, CellTiter-Glo ATP luminescence, 72 h; further: nearly all actives have a fitted effect of over 60% in size
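KB-3-1 parental drug-naive adenocarcinoma cells in DMEM/10% FBS, incubated 72 h at 37 C with pin-transferred compounds across a concentration series. Viability by CellTiter-Glo luminescence; concentration-response curves fitted after normalization.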
* marks the source's active call; other numbers are inactive results; i = inactive; ? = inconclusive; · = no result given; ! = not active in a repeat. The call rests on the fitted dose curve; in most records, active means well fitted curve in the direction sought with a large enough effect; inconclusive means small, poorly fitted or top-dose-only effect, or another doubt; inactive means no such curve, though single readings can be large; an effect the other way counts as inactive or inconclusive. Unless noted, on the % scale 0 is the no-effect control and ±100 the full control effect; potency means the concentration at half of the fitted maximal effect.

SMILES	HT1080 IDH1KD tx	KB-V1 cytotox	DT40 TDP1 CPT	DT40 TDP1 no CPT	HT1080-NT tox	KB-3-1 tox
COc1ccc(CNC(=O)C[C@H]2C(=O)N(C3CCCCC3)C[C@@H]2Cc2ccccc2)cc1	12%	?	?	-25%	14%	?
COc1ccc(NC(=O)c2c(C)oc3ccc(O)c(CN4CCCC(C)C4)c23)cc1 (centres undefined)	·	i	26µM*	?	·	i
O=C1C(c2ccnc3ccccc23)=C(O)c2ccccc21	-11%	?	13µM*	12µM*	-2%	?
O=C(N/N=C/c1cn(-c2ccccc2)nc1-c1ccc(F)cc1)c1ccc2c(c1)OCO2	-2%	?	?	18µM*	-3%	?
O=C1c2ccccc2NC(c2ccc(-c3ccccc3F)o2)N1O (centres undefined)	·	i	·	·	·	?
O=C(CNC(=O)c1ccc2c(c1)OCCO2)N/N=C/c1ccc(O)cc1O	?	i	?	18µM*	-19%	i
COc1cccc(N=Nc2ccc3cccnc3c2O)c1	?	i	0.58µM*	1.2µM*	-30%	i
Cn1c(=O)c(C(=O)NNC(=O)c2cccc(Cl)c2)c(O)c2ccccc21	9.2µM*	?	18µM*	13µM*	6.5µM*	i
CC1CCCC(C)N1C(=O)CNCc1ccc2c(c1)OCO2 (centres undefined)	1%	i	-9%	-12%	-1%	i
CCc1ccc(/C=N/NC(=O)c2c[nH]c3ccccc23)s1	-8%	?	21µM*	-20%	-5%	i
O=C(CSc1ccc(-c2ccccn2)nn1)Nc1cccc(F)c1	?	?	?	18µM*	-11%	i
O=S(=O)(c1ccc(Br)cc1)c1nc(-c2ccco2)oc1SCc1ccccc1Cl	·	i	16µM*	?	·	?
CCN(CC)c1ccc(NC(=O)c2ccc3c(c2)OCO3)cc1	21µM*	?	?	?	?	?
COc1ccc(OC)c(NC(=O)Cn2c(=O)cc(-c3ccccc3)c3c(C)nn(C)c32)c1	·	i	?	21µM*	·	i
O=C(Nc1ccc(Cl)c(Cl)c1)Nc1nc(-c2ccccc2)cs1	-19%	6.5µM*	12µM*	13µM*	3%	12µM*
CCOCCCNC(=O)C(c1ccc(C)cc1)N(Cc1cccs1)C(=O)c1ccccc1O (centres undefined)	-9%	i	-6%	?	-3%	i
COc1ccc(Cl)cc1NC(=O)c1ccc2c(c1)CCN2S(C)(=O)=O	·	i	?	?	·	i
O=C(Nc1ccccc1C(=O)OCc1cc(=O)n2ccsc2n1)c1ccc(Cl)cc1	·	i	-13%	-7%	·	i
COCCn1c(=N)c(S(=O)(=O)c2ccc(F)cc2)cc2c(=O)n3cccc(C)c3nc21	8%	i	?	8.2µM*	4%	i
CCOC(=O)C1=C(C)NC(=S)N(C(C)=O)C1c1ccc(Cl)cc1 (centres undefined)	13µM*	i	16µM*	-13%	?	i
O=C(O)C1=CC[C@@H](c2ccc(Cl)cc2)N(S(=O)(=O)c2ccc(Cl)cc2)C1	1%	i	-9%	-18%	3%	i
Cc1ccc(S(=O)(=O)N2CCN(c3nc(-c4ccc(CN5CCNCC5)s4)nc4ccccc34)CC2)cc1	·	i	?	22µM*	·	i
Cc1ccc(-n2nc(C)c3c(C)cc(=O)n(CC(=O)N4CCCc5ccccc54)c32)cc1	·	i	-7%	3%	·	i
O=C1CC(c2ccccc2)Oc2cc(O)cc(O)c21 (centres undefined)	7%	i	-20%	-26%	7%	i
CC1CN(c2nn3c(=O)c4ccccc4nc3c3ccccc23)CC(C)O1 (centres undefined)	0%	21µM*	8.2µM*	5.8µM*	-4%	?
SMILES	HT1080 IDH1KD tx	KB-V1 cytotox	DT40 TDP1 CPT	DT40 TDP1 no CPT	HT1080-NT tox	KB-3-1 tox
O=C(Cn1nc(-c2ccc(Cl)cc2)c2ccccc2c1=O)Nc1cccc(C(F)(F)F)c1	·	i	?	?	·	i
COc1ccccc1CNC(=O)CN1C(=O)COc2ccc(S(=O)(=O)N3CCC(C)CC3)cc21	·	?	·	·	·	i
CN(c1ccccc1)S(=O)(=O)c1cc(C(=O)NCc2ccco2)ccc1Cl	12%	?	-14%	?	-2%	i
COc1cc(C(O)c2nc(-c3cccc(NC(C)=O)c3)cs2)ccc1F (centres undefined)	-1%	i	?	16µM*	2%	i
CC(=O)OCC#CCSc1nnc(-c2cccc(Br)c2)o1	·	i	-18%	-18%	·	i
COc1ccc(-n2ncc(C(=O)NCCc3ccsc3)c2C2CCN(C(=O)OC(C)(C)C)CC2)cc1	·	i	23µM*	?	·	i
Cc1csc(NC(=O)CSc2ccc(-c3ccccn3)nn2)n1	?	?	?	26µM*	-10%	i
CCOC(=O)Cn1c(CN2CCN(C(=O)c3ccco3)CC2)nc2c1c(=O)n(C)c(=O)n2C	23%	i	2%	13%	17%	i
CCNC(=O)Cc1c(OC)ccc2cc(Br)ccc12	1%	i	4%	-6%	0%	i
COc1ccc(CNC(=O)C[C@H]2C(=O)N(Cc3ccc(OC)cc3)C[C@@H]2Cc2ccccc2)cc1	0%	13µM*!	21µM*	8.9µM*	0%	i
O=C(CN1C(=O)C2(SCC(=O)N2c2ccc(F)c(F)c2)c2ccccc21)Nc1ccccc1F (centres undefined)	·	i	-12%	-20%	·	i
CCOC(=O)c1[nH]c(C)c(CCC(=O)N2CCN(c3cccc(OC)c3)CC2)c1C	·	?	?	?	·	i
Cc1ccccc1NC(=O)Nc1ccc2nc(N3CCN(C)CC3)cc(C)c2c1	·	i	?	?	·	i
Cc1ccc(-c2csc3nc(-c4ccncc4)[nH]c(=O)c23)cc1	-9%	i	4.1µM*	2.6µM*	-13%	?
